Compounds with a hit are over-represented: about 21% of the library has one in this group of screens.
Shiga toxin inh – inhibitors of Shiga toxin in Vero cells; Vero cells, Shiga toxin protein synthesis inhibition reporter; inhibition, % at 38.7 µM; 290,000 compounds, 9.2% hits; in the data active = inhibition mostly above about 28%, no sharp cut-off; inactive = mostly below about 43%; note: 0% is about no effect
Sm TGR inh – blocks Schistosoma mansoni thioredoxin glutathione reductase; purified TGR, DTNB reduction, TNB absorbance 405 nm; Potency, µM (highest dose often 114 µM), for inactives: at the top dose activity change, negative = inhibition, hits mostly inhibitors; Q962Y6; 360,000 compounds, 3% hits; AID 485364; note: potency is the fitted concentration of half-maximal effect; % is set by controls: 0 for no effect and ±100 for the full control effect; nearly all actives have a fitted effect of over 60% in size
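TGR 20 nM + NADPH 100 uM (dispensed conc.), cpd preinc 15 min RT; start with NADPH (500 uM addition) then DTNB (15 mM addition). Kinetic TNB absorbance, 405 nm filter. Four-parameter Hill fit across titration.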
Pf growth 48h – P. falciparum growth inhibition at 48 hours (one generation). Potency, µM (series often up to 28.7 µM), inactives show top-dose activity change, negative = inhibition, actives largely listed as inhibitors. 310,000 compounds, 5.9% hits. P. falciparum luciferase growth in erythrocytes, 48 h; note: potency is the fitted concentration of half-maximal effect; % is set by controls: 0 for no effect and ±100 for the full control effect
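Growth was read as firefly luciferase luminescence after a 48 h, 37 C, 5% CO2 exposure of compounds to reporter-bearing P. falciparum cultures (0.1% parasitemia, 2% hematocrit final) in Albumax-supplemented RPMI 1640.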
NS1 function inh – inhibitors of influenza NS1 protein function | Potency, µM (highest dose often 46.1 µM), for the others: at the top dose activity, positive = more growth | 270,000 compounds, 0.4% hits; calls by dose curve; note: potency is the fitted concentration of half-maximal effect; actives are rising curves; nearly all actives have a fitted effect of over 50% in size
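A cell-based growth assay was used: compounds that relieve NS1-induced slow growth of budding yeast raise OD600. Assay medium was yeast nitrogen base with ammonium sulphate and -URA supplement, pH 6.0, with 2% galactose.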
Pf growth 96h – P. falciparum growth inhibition at 96 hour, primary screen for plastid delayed-death inhibitors; P. falciparum luciferase reporter growth, 96 h; Potency, µM (doses to about 28.7 µM), for inactives: at the top dose activity change, negative = inhibition, usual class: inhibitors; AID 504834; 320,000 compounds, 6.9% hits; note: potency is the fitted concentration of half-maximal effect; % is set by controls: 0 for no effect and ±100 for the full control effect
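Parasite growth measured via integrated firefly luciferase reporter in P. falciparum. Infected erythrocytes at 2% hematocrit, 0.05% parasitemia final were treated 96 hours at 37 C under 5% CO2, and luminescence was read.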
Cycloheximide cs – counter-screen for Shiga toxin inhibitors: cycloheximide protein synthesis inhibition; 300,000 compounds, 12% hits; AID 2314; cell reporter, cycloheximide protein synthesis inhibition counterscreen; max response, %; in the data active = max response mostly above about 13%, no sharp cut-off; inactive = mostly below about 14%; note: read at 38.3 µM for the half of the compounds with a filed dose; 0% is about no effect
* marks the source's active call; other numbers are inactive results; u = inconclusive; x = no result given; + = active, no number; [ ] = dose if it differs, or a comment. Unless noted, calls come from the whole dose curve; as a rule, active = well fitted curve in the direction sought with a large enough effect; inconclusive = small, poorly fitted or top-dose-only effect, or another doubt; inactive = no such curve, though single readings can be large; an effect the other way counts as inactive or inconclusive.

SMILES	Shiga toxin inh	Sm TGR inh	Pf growth 48h	NS1 function inh	Pf growth 96h	Cycloheximide cs
CCOC(=O)C1CCN(C(=O)CCc2c(C)nc3cc(-c4ccc(OC)cc4OC)nn3c2C)CC1	-2	-1%	13µM*	x	u	-1
COc1ccc(S(=O)(=O)N2CCCCC2)cc1NC(=O)CN(Cc1ccco1)Cc1ccco1	x	u	12µM*	x	u	x
CN(C(=O)c1ccc(NC(=O)Cc2ccc(NC(=O)C3CCCN(C(=O)C4CCCC4)C3)cc2)cc1)C1CC1 (centres undefined)	x	-9%	u	x	12µM*	x
COc1ccc(CNC(=O)CCS(=O)(=O)Cc2cccc(Cl)c2)c(OC)c1	-3	3%	10%	x	u	8
CC(=O)Nc1cccc(/C(C)=N/NC(=O)c2cccs2)c1	46*	1%	59%	-5%	14%	56*
Cc1ccc2nc(NC(=O)C3CCCN(S(=O)(=O)c4cccnc4)C3)sc2c1 (centres undefined)	-24	-10%	13µM*	-67%	8%	1
O=C(Nc1ccc2c(c1)OCO2)N1CCN(c2ccc(F)cc2)CC1	46	x	9%	-4%	-4%	19*
CC(=O)Nc1ccc(SCC(Cc2ccccc2)N2CCN(CCc3ccccc3)CCC2=O)cc1 (centres undefined)	-10	x	x	x	x	0
COC(=O)c1ccc(NC(=O)c2ccccc2)o1	81*	-2%	48%	-1%	36%	38*
c1cnc(Oc2ccc3oc4ccccc4c3c2)nc1	56*	6%	80%	-11%	108%	44*
O=C(NCCS(=O)(=O)N1CCC2(CC1)OCCO2)c1ccccc1	x	3%	1%	x	1%	x
CCN(CC)C1CCS(=O)(=O)C1 (centres undefined)	-8	3%	37%	x	0.19µM*	-5
COc1ccc(/C=C/C(=O)OCC(=O)c2c[nH]c3ccccc23)cc1	x	-8%	3%	x	2%	x
CCn1c(/C=C/c2ccc(O)cc2)nc2ccccc2c1=O	9	3%	-1%	-25%	u	10
Cc1cc(C)cc(OCc2cc(=O)n3cc(C)sc3n2)c1	x	4%	x	x	x	x
O=C(Nc1ccc(CN2CCOCC2)cc1)c1ccc(Cl)cc1Cl	11	-1%	-32%	3%	13%	17*
CC(=O)Nc1ccc(NC(=O)c2cc(C)nn2-c2ccccc2)cc1	0	-7%	7%	-4%	3%	-2
CCN(CC(=O)Nc1ccc(NC(C)=O)cc1)C(=O)COc1ccc(C(=O)c2ccccc2)cc1	-8	-4%	0%	-18%	u	-5
CC[C@H]1NC(=O)c2cc(S(N)(=O)=O)c(Cl)cc2N1	x	x	-16%[12.8 µM]	x	-23%[12.8 µM]	x
COc1cc(CNCc2ccc(OC)cc2OC)cc(OC)c1	x	u	-52%	4%	0%	2
CCOc1cc(/C=C2/C(=O)ON=C2C)ccc1OCc1ccc(F)cc1	-17	0%	41%	-13%	68%	-1
O=C(Nc1ccc2c(c1)OCO2)Nc1ccccc1F	109*	0%	260%	-6%	5%	57*
CCOC(=O)c1sc(=NC(=O)C2CC2)n(C)c1C	13	8%	1%	x	u	19
O=C(/C=C/c1ccc([N+](=O)[O-])cc1)Nc1ncc([N+](=O)[O-])s1	95*	0%	-61%	x	2%	34*
O=S(=O)(c1ccc2ccccc2c1)N1CCN(S(=O)(=O)c2ccc3ccccc3c2)CC1	x	x	x	-3%	x	x
SMILES	Shiga toxin inh	Sm TGR inh	Pf growth 48h	NS1 function inh	Pf growth 96h	Cycloheximide cs
CSc1ccc(CCNC(=O)c2ccc(-c3nc(COc4ccccc4)c(C)o3)cc2)cc1	x	1%	x	x	x	x
Cc1cc(NC(=O)CSc2nnc(-c3ccc4c(c3)OCCO4)o2)no1	121*	-3%	23%	-4%	-14%	22*
OC(COCc1ccccc1)CN1CCCCC1 (centres undefined)	-5	6%	18%	8%	21%	11
O=C(Nc1nc2ccccc2[nH]1)c1ccc(S(=O)(=O)N2CCOCC2)cc1	22	x	5%	-2%	-2%	6
CCCCN1CCc2c([nH]c3ccc(C)cc23)C1=O	132*	-26%	161%	1%	101%	70*
NC(=O)c1cc2c(s1)-c1cc(Cl)ccc1SC2	51	4%	39%	-12%	62%	20*
N#C/C(=C\c1ccc(OCc2ccccc2)cc1)C(N)=O	90*	2%	106%	x	6%	24*
CN1CCN(c2ccc(NC(=O)c3ccc(-c4cccc([N+](=O)[O-])c4)o3)cc2)CC1	21	3%	1.5µM*	6%	0%	12
O=C(CCS(=O)(=O)c1ccccc1)Nc1nc2cc3c(cc2s1)OCCO3	90*	10µM*	-36%	2%	5.2µM*	45*
COc1cccc(NC(=O)C2Cc3ccccc3CN2C(=O)c2ccco2)c1 (centres undefined)	79*	35µM*	u	-4%	-17%	54*
Cc1oc(=O)c(NC(=O)c2ccccc2)cc1C(=O)c1ccccc1	101*	22µM*	90%	-107%	35%	64*
Cc1ccc(N2CC(NC(=O)c3ccc4c(c3)OCO4)CC2=O)cc1 (centres undefined)	x	9%	x	x	x	x
Cc1ccc(C)c(N2CCN(C(=O)c3ccc(Cn4c(=S)[nH]c5ccc(N6CCOCC6)cc5c4=O)cc3)CC2)c1	34	-23%	2.6µM*	x	4.1µM*	24
O=C(N/N=C/c1cn(CCOc2ccccc2)c2ccccc12)c1ccncc1	25	3%	20%	26%	-2%	1
OCCSCc1cc(Cl)cc(Cl)c1O	x	x	x	-10%	x	x
CCCCc1ccc(Nc2ncccc2C#N)cc1	122*	18%	52%	-66%	164%	58*
CN(C(=O)c1ccc2c(Cl)c3c(nc2c1)CCC3)c1ccccc1	94*	-13%	96%	-37%	u	45*
Cc1ccc(S(=O)(=O)N2CCCC2=O)c(C)c1N(C)S(C)(=O)=O	-11	-1%	1%	1%	8.3µM*	2
Cc1cc(NC(=O)CSc2nnc(-c3cccc(Cl)c3)o2)no1	-3	1%	u	-3%	2.9µM*	1
Cc1ccnc(NS(=O)(=O)c2ccc3ccccc3c2)n1	x	-14%	-2%	15%	4%	-2
CCCCN(CC(=O)Nc1c(C)cccc1CC)C(=O)SCC	-16	41%	u	0%	x	6
Cc1c(C(=O)OCC(=O)N(C)c2ccccc2)cccc1[N+](=O)[O-]	-5	68%	-2%	x	29%	-3
Cc1cc(C)cc(NC(=O)C(C)N2Cc3ccccc3C2=O)c1 (centres undefined)	x	2%	x	x	x	x
O=C(c1cc2ccccc2[nH]1)N1CCOCC1	+	0%	34%	1%	38%	19*
CN(C)c1cccc(C(=O)NCC2CCCO2)c1 (centres undefined)	42*	10%	50%	-2%	-11%	14
COc1ccc(CCNC(=O)CC2Nc3cc(C)c(C)cc3NC2=O)cc1OC (centres undefined)	-9	20%	13µM*	u	x	-4
